According to PMC4102417:

The compounds below were run on murine 3T3 fibroblasts (assay: primary screen, percent viability or growth; higher = less effect of the substance).
Method: Similarly, for measuring the cytotoxicity concentration (CC50) for 3T3 fibroblast cells, cultures were incubated with drugs for 72 hours and developed using Alamar Blue (Alamar Biosciences Inc, Sacramento, CA) as previously described.

Point of comparison: `O[C@H]1[C@H]2c3cc4c(cc3CN3CCC(=C[C@@H]1O)[C@H]23)OCO4`, “Mammalian (3T3) cell % growth at 10 uM” value 29.6%. Against it:
- CN1CCC(=C2c3ccccc3Sc3ccccc32)CC1 — higher, 98.5%
- CNC1CCC(c2ccc(Cl)c(Cl)c2)c2ccccc21.Cl (stereo not drawn) — higher, 100%
- CCN(CC)CCOc1ccc2c(c1)C(=O)c1cc(OCCN(CC)CC)ccc1-2 — higher, 89%
- CC(=O)OC1CCC2(C)C3=C(CCC2C1(C)C)C1(C)CCC(C(C)CCC=C(C)C)C1(C)CC3 (stereo not drawn) — higher, 87.6%
- c1ccc(-c2ccc(C(c3ccccc3)n3ccnc3)cc2)cc1 (stereo not drawn) — higher, 93.6%
- Oc1ccc(Cl)c2cccnc12 — higher, 49.7%
- Nc1nc(N)c2nc(-c3ccccc3)c(N)nc2n1 — higher, 72.7%
- COc1ccc2c(c1)[nH]c1c(C)nccc12 — higher, 87.2%
- CCC(=O)O[C@H]1CC[C@H]2[C@@H]3CCc4cc(O)ccc4[C@H]3CC[C@]12C — higher, 100%
- C1CCC(C(CC2CCCCN2)C2CCCCC2)CC1.O=C(O)/C=C\C(=O)O (stereo not drawn) — lower, -0.2%
- CC(=O)OC1CC2C(C)(C)C(=O)CCC2(C)C2CCC3(C)C(c4ccoc4)OC(=O)C4OC43C12C (stereo not drawn) — higher, 81.4%
- CC1(C)C(=O)C=CC2(C)C1CC(=O)C1(C)C2CCC2(C)C(c3ccoc3)OC(=O)C3OC321 (stereo not drawn) — higher, 75.8%
- CCCOc1ccc2nc(NC(=O)OC)[nH]c2c1 — higher, 52.8%
- COC(=O)C1=C(C)NC(C)=C(C(=O)OCCN(C)Cc2ccccc2)C1c1cccc([N+](=O)[O-])c1 (stereo not drawn) — higher, 99.8%
- COc1cc2nc(N3CCN(C(=O)c4ccco4)CC3)nc(N)c2cc1OC.Cl — higher, 70.7%
- CN(C)CC/C=C1/c2ccccc2Sc2ccc(Cl)cc21 — higher, 97.1%
- COc1c2c(cc3occ(-c4ccc5c(c4)OCO5)c(=O)c13)OC(C)(C)C=C2 — higher, 68.2%
- COC(=O)CC1C2(C)CC34OC5(C)OC6(C7/C(=C(\OC)C(C)C)C(=O)OC(c8ccoc8)C7(C)C(OC(=O)C(C)C)C(OC)C6(O5)C13C)C(OC)C4(OC)C2OC(C)=O (stereo not drawn) — higher, 53.4%
- Clc1ccc(C(OCCN2CCCCC2)c2ccccc2)cc1 (stereo not drawn) — higher, 100%
- N[C@@H](Cc1ccc(O)c(O)c1)C(=O)O — lower, 3.9%
- COC(=O)CC[C@@H](C)[C@H]1CC[C@H]2[C@@H]3CC[C@@H]4C[C@H](O)CC[C@]4(C)[C@H]3C[C@H](O)[C@]12C — higher, 100%
- CCOC(=O)C(CCc1ccccc1)NC1CCc2ccccc2N(CC(=O)O)C1=O.Cl (stereo not drawn) — higher, 66.8%
- N#Cc1nn(-c2c(Cl)cc(C(F)(F)F)cc2Cl)c(N)c1S(=O)C(F)(F)F (stereo not drawn) — higher, 100%
- COC(=O)CCC(C)C1CCC2C3C(O)CC4CC(O)CCC4(C)C3CC(O)C12C (stereo not drawn) — higher, 81%
- COc1ccc2[nH]cc(CCN)c2c1.Cl — lower, 24.2%
- O=c1[nH]c(=O)n([C@H]2C[C@H](O)[C@@H](CO)O2)cc1F — higher, 86.2%
- Oc1ccc(O)cc1 — higher, 93.9%
- COc1c(C)c2c(c(O)c1C/C=C(\C)CCC(=O)O)C(=O)OC2 — higher, 97.2%
- CC12C=CC(=O)C=C1CCC1C2CCC2(C)C(=O)CCC12 (stereo not drawn) — higher, 72.1%
- Oc1ccc(/C=C\c2cc(O)cc(O)c2)cc1 — lower, 24.8%
- Cc1nc2ccccn2c(=O)c1CCN1CCC(C(=O)c2ccc(F)cc2)CC1 — higher, 91.6%
- O=c1c(O)c(-c2ccc(O)c(O)c2)oc2c(O[C@@H]3O[C@H](CO)[C@@H](O)[C@H](O)[C@H]3O)c(O)cc(O)c12 — higher, 100%
